The record followed here is the supplement of paper PMC4709259.

Test [1] relates to Jurkat. The experiment in a line: mean cell size (FSC-A) relative to DMSO control (fraction of control); higher = larger cells. The note with it: 48 h. Put shortly: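 Jurkat cells seeded at 600 cells/µl were incubated 1 h, then exposed for 48h to the Enzo Screen-Well FDA Approved Drug Library v2.0 at 25µM in 0.9% (v/v) final DMSO. Drugs that cut counts below 20% of controls were diluted 10-fold and retested, down to 25nM. Cell count and mean cell size (forward scatter area) were read on an Accuri C6 flow cytometer, relative to solvent-only controls. Plates held 6-12 controls; values are means of 3 biological replicates.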

Test [2] concerns Jurkat. As to the kind of experiment: cell count relative to DMSO control (fraction of control); higher = more cells (less growth inhibition). The note with it: 48 h.

Structures can show the parent of a compound that is named as a salt. ± gives the standard deviation.

`Cc1ccc(/C(=C\CN2CCCC2)c2cccc(/C=C/C(=O)O)n2)cc1` [Acrivastine] (concentration: 5 µM) showed a mean cell size in the test on Jurkat [1] of 1.06 ± 0.052. In addition, the cell count in the test with Jurkat [2] is 0.976 ± 0.12.
`CN1CCC[C@@H]1CCO[C@](C)(c1ccccc1)c1ccc(Cl)cc1` [Clemastine Fumarate] (concentration: 25 µM) gave a mean cell size with Jurkat [1] of 0.985 ± 0.024. In addition, the cell count in the test on Jurkat [2] was determined as 0.24 ± 0.04.
The matching figures for `OC[C@H]1O[C@@H](n2cnc3c2N=CNC[C@H]3O)C[C@@H]1O` [Pentostatin] (concentration: 25 µM): 0.959 ± 0.029 and 1.14 ± 0.024.
In the same order, the values of `NCCc1ccc(O)c(O)c1` [Dopamine·HCl] (concentration: 25 µM) are 0.951 ± 0.029 and 0.909 ± 0.097.
In the test with Jurkat [1], `COC(=O)[C@H](c1ccccc1Cl)N1CCc2sccc2C1` [Clopidogrel Hydrogen Sulfate] (concentration: 25 µM) showed a mean cell size of 0.981 ± 0.051. In the test on Jurkat [2], the cell count stood at 0.942 ± 0.095.
`CC(C)NCC(O)c1ccc(NS(C)(=O)=O)cc1` (stereo not given) [Sotalol·HCl] (concentration: 25 µM): the mean cell size in the test with Jurkat [1] worked out at 0.893 ± 0.059. Besides, the cell count in the test on Jurkat [2] amounted to 0.268 ± 0.17.
The matching figures for `O=C(NCC1CCCCN1)c1cc(OCC(F)(F)F)ccc1OCC(F)(F)F` (stereo not given) [Flecainide Acetate] (concentration: 25 µM): 0.97 ± 0.014 and 0.725 ± 0.033.
In the same order, the values of `O=C(O)c1cn(C2CC2)c2cc(N3CCNCC3)c(F)cc2c1=O` [Ciprofloxacin] (concentration: 25 µM) are 0.9157 ± 0.008 and 1.04 ± 0.13.
In the same order, the values of `COc1ccc(Cl)cc1C(=O)NCCc1ccc(S(=O)(=O)NC(=O)NC2CCCCC2)cc1` [Glyburide] (concentration: 25 µM) are 1.02 ± 0.051 and 0.806 ± 0.047.
`C[C@]12CC[C@@H]3c4ccc(OS(=O)(=O)O)cc4CC[C@H]3[C@@H]1CCC2=O` [Estropipate] (concentration: 25 µM) gave a mean cell size in the test on Jurkat [1] of 1.06 ± 0.069. The compound further returned a cell count in the test on Jurkat [2] of 0.747 ± 0.21.
The matching figures for `CCC(=O)OCC(=O)[C@@]1(OC(=O)CC)[C@@H](C)C[C@H]2[C@@H]3CCC4=CC(=O)C=C[C@]4(C)[C@@]3(Cl)[C@@H](O)C[C@@]21C` [Beclomethasone Dipropionate] (concentration: 25 µM): 0.913 ± 0.049 and 0.774 ± 0.07.
The matching figures for `C[C@H]1COc2c(N3CCN(C)CC3)c(F)cc3c(=O)c(C(=O)O)cn1c23` [Levofloxacin·HCl] (concentration: 25 µM): 0.936 ± 0.022 and 0.904 ± 0.066.
With `CC(C)(O/N=C(\C(=O)N[C@@H]1C(=O)N2C(C(=O)[O-])=C(C[n+]3ccccc3)CS[C@H]12)c1csc(N)n1)C(=O)O` [Ceftazidime] (concentration: 25 µM), in the test with Jurkat [1], the mean cell size came out at 0.958 ± 0.011. The cell count in the test on Jurkat [2] stood at 0.884 ± 0.095.
In the same order, the values of `Nc1nc2[nH]cnc2c(=S)[nH]1` [Thioguanine (6-Thioguanine)] (concentration: 25 µM) are 0.935 ± 0.045 and 1.09 ± 0.061.
In the same order, the values of `Nc1ncnc2c1ncn2[C@@H]1O[C@H](CO)[C@@H](O)[C@H]1O` [Adenosine] (concentration: 25 µM) are 1 ± 0.041 and 0.73 ± 0.082.
In the same order, the values of `CNC(=O)c1cc(Oc2ccc(NC(=O)Nc3ccc(Cl)c(C(F)(F)F)c3)cc2)ccn1` [Sorafenib Tosylate] (concentration: 2.5 µM) are 0.919 ± 0.022 and 0.999 ± 0.032.
In the case of `CC(=O)O[C@]1(C(C)=O)CC[C@H]2[C@@H]3C=C(C)C4=CC(=O)CC[C@]4(C)[C@H]3CC[C@@]21C` [Megestrol Acetate] (concentration: 25 µM), in the test with Jurkat [1], the mean cell size came to 0.9825 ± 0.0053. This compound also registered a cell count in the test on Jurkat [2] of 0.704 ± 0.059.
In the same order, the values of `CNCCC=C1c2ccccc2CCc2ccccc21` [Nortriptyline·HCl] (concentration: 25 µM) are 1.06 ± 0.025 and 0.498 ± 0.056.
The matching figures for `CC(C)NCC(O)COc1ccc(CCOCC2CC2)cc1` (stereo not given) [Betaxolol·HCl] (concentration: 25 µM): 1.01 ± 0.038 and 0.95 ± 0.17.
In the same order, the values of `CCc1nc(N)nc(N)c1-c1ccc(Cl)cc1` [Pyrimethamine] (concentration: 25 µM) are 0.959 ± 0.018 and 0.2 ± 0.033.
In turn, `CC[C@@]1(O)C(=O)OCc2c1cc1n(c2=O)Cc2cc3c(CN(C)C)c(O)ccc3nc2-1` [Topotecan·HCl] (concentration: 25 nM) registered a mean cell size in the test with Jurkat [1] of 1.31 ± 0.064. The cell count in the test on Jurkat [2] turned out to be 0.199 ± 0.016.
As for `CCCC(CCC)C(=O)O` [Valproic Acid] (concentration: 25 µM), in the test with Jurkat [1], the mean cell size is 0.986 ± 0.028. In the test on Jurkat [2], this compound had a cell count of 0.728 ± 0.029.
As for `Cn1c2ncnc-2c(O)n(C)c1=O` [Oxtriphylline] (concentration: 25 µM), in the test with Jurkat [1], the mean cell size is 0.953 ± 0.021. This compound displayed a cell count with Jurkat [2] of 0.761 ± 0.13.
In the same order, the values of `COc1c2occc2cc2ccc(=O)oc12` [Methoxsalen (Xanthotoxin)] (concentration: 25 µM) are 1.04 ± 0.019 and 0.761 ± 0.14.
The matching figures for `COc1cc(C)c(/C=C/C(C)=C/C=C/C(C)=C/C(=O)O)c(C)c1C` [Acitretin] (concentration: 25 µM): 0.883 ± 0.021 and 0.625 ± 0.11.
